CSC inhib: blocks cancer stem cells. cancer stem cell-like cells viability, luminescence. inhibition, % at 7.5 µM. actives 1.1% (n = 300,000); in the data active = inhibition above about 75%; tested in HMLE shEcad cells
Beta cell apopt: beta cell apoptosis inhibition | INS-1E cytokine-induced death, ATP luminescence, 48 h; percent of positive-control rescue, neutral wells zero | actives 0.8% (n = 300,000) | protection from apoptosis, % (no concentration beside the values);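 active = Every replicate reaches about 75%, or at least half do and their mean reaches it too, limit read from the data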;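 note: 0% = cytokine-treated negative control wells and 100% = positive control rescue; higher means more ATP so stronger rescue from cytokine killing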
GRIN3A LBD mod: NR3A (human) ligand-binding domain modulation | NR3A LBD differential scanning fluorimetry, Tm shift; 0% = protein alone, 100% = glycine-bound protein | Tm shift relative to glycine control, % at 25 µM | actives 2.5% (n = 340,000);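 active = melting temperature shift of at least 10% of the positive control shift, at one fixed dose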
Gli-Sufu block: blocks Gli-Sufu signaling in a luciferase reporter. Sufu-KO-LIGHT fibroblasts, Gli luciferase reporter luminescence. inhibition, % at 5 µM. actives 0.74% (n = 340,000);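 active = inhibition above about 55%, limit read from the data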;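 note: 0% = DMSO-treated cells and 100% = wells with medium but no cells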
MPTP block: permeability transition pore inhibition; inhibition, % at 10 µM; isolated mouse mitochondria, Ca2+ swelling absorbance, 30 min; actives 1.4% (n = 360,000);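 active = inhibition of 50% or more, scaled per plate between neutral and stimulator controls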;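 note: 0% = DMSO wells given calcium and 100% = 1 mM EGTA wells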
Mdm2-MdmX inh: human Mdm2/MdmX binding inhibition | actives 3% (n = 330,000) | SaOS-2 split-luciferase Mdm2/MdmX complementation, luminescence | inhibition, % at 8 µM;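 active = inhibition of at least 50% at 8 µM in the primary screen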
Mdm2-MdmX conf: human Mdm2/MdmX binding inhibition, confirmed; shares compounds with Mdm2-MdmX inh; luminescent assay; inhibition, % at 8 µM; actives 55% (n = 10,000); AID 489028; in the data active = inhibition above about 40%
FLuc counter: counter-screen for Mdm2/MdmX inhibitors: full-length luciferase | shares compounds with Mdm2-MdmX inh | SaOS-2 full-length luciferase counterscreen, luminescence | inhibition, % at 8 µM | actives 77% (n = 6,200) | AID 504607;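 active = mean inhibition at 8 µM reaching about 37%, which flags the compound as non-specific, limit read from the data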;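 note: p53-null SaOS-2 cells with luciferase driven by a doxycycline-inducible promoter; compound on cells about two nights before reading with doxycycline added after day one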
* = called active by the depositor. The list is not random: actives were taken first. Their share in the collection is about 6.6%.

Results for COc1ccc(/C=N/NC(=O)c2cccc([N+](=O)[O-])c2)c2ccccc12 ?
CSC inhib: 50; Beta cell apopt: 27; GRIN3A LBD mod: 34*; Gli-Sufu block: -1; MPTP block: 1; Mdm2-MdmX inh: 86*; Mdm2-MdmX conf: 23

What do the screens show for `O=S(=O)(c1ccccc1F)N1CCN(c2nc(-c3cccnc3)nc3ccccc23)CC1`?
Beta cell apopt: -7; GRIN3A LBD mod: -4; Gli-Sufu block: -8; MPTP block: -2; Mdm2-MdmX inh: -9

How did CCN1C(=O)c2cccc3c(S(=O)(=O)Nc4nc(C)cs4)ccc1c23 do in these assays?
CSC inhib: 6; Beta cell apopt: -7; GRIN3A LBD mod: -26; Gli-Sufu block: -58; MPTP block: 1; Mdm2-MdmX inh: 73*; Mdm2-MdmX conf: 20

How did COc1cc(NC(=S)NC(C)(C)C)c(OC)cc1Cl do in these assays?
CSC inhib: -4; Beta cell apopt: 2; GRIN3A LBD mod: 2; Gli-Sufu block: 7; MPTP block: 0; Mdm2-MdmX inh: 16

Results for C#CCOCCOCCOCCNc1nc(N2CCOCC2)nc(N2CCN(C(=O)CCCCCCCCCCNC(=O)[C@H]([C@@H](C)CC)n3cc(CCCCN=C(N)N)nn3)CC2)n1 ?
CSC inhib: 22; Beta cell apopt: -6; GRIN3A LBD mod: -3; Gli-Sufu block: -4; MPTP block: -5; Mdm2-MdmX inh: 20

How did O=C(COc1ccc(Cl)cc1)Nc1ccccc1C(=O)NCc1ccco1 do in these assays?
CSC inhib: 23; Beta cell apopt: -2; GRIN3A LBD mod: -4; Gli-Sufu block: 4; MPTP block: 0; Mdm2-MdmX inh: 73*; Mdm2-MdmX conf: -19

Results for COc1ccccc1C1C(C(C)=O)=C(C)N=c2s/c(=C\c3cc(OC)c(OC)c(OC)c3)c(=O)n21 (centres undefined) ?
CSC inhib: 18; Beta cell apopt: 12; GRIN3A LBD mod: -1; Gli-Sufu block: 11; MPTP block: 3; Mdm2-MdmX inh: 58*; Mdm2-MdmX conf: 41*; FLuc counter: 50*

How did C[C@@H]1COc2cc(N(C)CCO)ccc2S(=O)(=O)N1 do in these assays?
MPTP block: 0

Results for Cc1ccc(NC(=O)c2cc3ccccc3o2)cc1S(=O)(=O)N(C)C ?
GRIN3A LBD mod: -2; Gli-Sufu block: -121; MPTP block: 0

What do the screens show for `Cc1c(C(=O)OC/C(O)=C(\C#N)c2nc3ccccc3[nH]2)oc2ccc(Br)cc12`?
CSC inhib: 27; Beta cell apopt: 0; GRIN3A LBD mod: -5; Gli-Sufu block: 9; MPTP block: 9; Mdm2-MdmX inh: 85*; Mdm2-MdmX conf: 14

Results for Cc1ccc(Nc2nnc(SCC(=O)c3c(N)n(C4CC4)c(=O)[nH]c3=O)s2)cc1C ?
CSC inhib: 14; Beta cell apopt: 2; GRIN3A LBD mod: -9; Gli-Sufu block: 0; MPTP block: 0; Mdm2-MdmX inh: 71*; Mdm2-MdmX conf: 4

How did CCOC(=O)[C@@H]1[C@H]2COc3ccccc3[C@H]2N2C(=O)N(c3cccc(C)c3)C(=O)[C@]12C do in these assays?
CSC inhib: -14; Beta cell apopt: -15; GRIN3A LBD mod: 0; Gli-Sufu block: 1; MPTP block: 1; Mdm2-MdmX inh: 8

Results for CN(c1ccc(F)cc1)S(=O)(=O)c1ccc(Cl)c(C(=O)Nc2ccncc2)c1 ?
CSC inhib: -15; Beta cell apopt: 39; GRIN3A LBD mod: -1; Gli-Sufu block: 47; MPTP block: 50; Mdm2-MdmX inh: 52*; Mdm2-MdmX conf: 28

How did COC(=O)c1c(NC(=O)COC(=O)c2ccc(NC(=O)CC#N)cc2)sc2c1CCCCC2 do in these assays?
CSC inhib: 0; Beta cell apopt: 2; GRIN3A LBD mod: 19*; Gli-Sufu block: 1; MPTP block: 7; Mdm2-MdmX inh: 64*; Mdm2-MdmX conf: 2

How did COc1ccc(-n2c(C)cc(C3=NNC(=NC4CC4)SC3)c2C)cc1 do in these assays?
GRIN3A LBD mod: 0; MPTP block: 2

Assay outcomes (PubChem BioAssay)
